Source: PubChem
Mdm2-MdmX inh – inhibitors of human Mdm2/MdmX interaction | inhibition, % at 8 µM | SaOS-2 split-luciferase Mdm2/MdmX complementation, luminescence | O15151+Q00987 | actives 3% (n = 330,000);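 active = inhibition of at least 50% at 8 µM in the primary screen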
KLF5 inh – kruppel-like factor 5 inhibition | DLD-1 KLF5 promoter-luciferase reporter, luminescence | inhibition, % at 5 µM | actives 0.23% (n = 290,000) | AID 1700;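 active = inhibition above a per-plate limit of that plate's mean compound inhibition plus 3 SD, cut at about 60% in these data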;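 also: higher means less KLF5 promoter-driven luciferase light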
aSyn UTR inh – MLPCN primary screen, SNCA 5' untranslated region; alpha-synuclein 5'UTR reporter, inhibitor activity; AID 1813; inhibition, % (tested at 7.5 µM); actives 0.82% (n = 300,000); in the data active = inhibition above about 60%; inconclusive = no clear call, values can overlap the other calls;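 also: H4 neuroglioblastoma cells stably carrying SNCA 5'UTR luciferase fusion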
Gli-Sufu antag – Gli-Sufu pathway antagonism | Sufu-KO-LIGHT fibroblasts, Gli luciferase reporter luminescence | inhibition, % at 5 µM | actives 0.74% (n = 340,000);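 active = inhibition above about 55%, limit read from the data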
Jurkat NFkB inh – inhibitors of the PMA/ionomycin-induced NF-kB reporter in Jurkat cells. AID 435003. PMA/ionomycin-induced NF-kB luciferase reporter, luminescence. inhibition, % at 4 µM. actives 0.53% (n = 330,000); in the data active = inhibition above about 50%
697 NFkB inh – lowers PMA/ionomycin-induced NF-kB signal in 697 B cells; AID 435022; 697 B-cell NF-kB luciferase reporter, 16 h; actives 0.33% (n = 330,000); inhibition, % at 4 µM; in the data active = inhibition above about 35%
Mdm2-MdmX conf – human Mdm2/MdmX binding inhibition, confirmed; luminescent assay; AID 489028; inhibition, % at 8 µM; actives 55% (n = 10,000); shares compounds with Mdm2-MdmX inh; in the data active = inhibition above about 40%
Full FLuc ctr – full-length luciferase inhibition in Mdm2/MdmX counter-screen | shares compounds with Mdm2-MdmX inh | SaOS-2 full-length luciferase counterscreen, luminescence | inhibition, % at 8 µM | actives 77% (n = 6,200) | AID 504607;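 active = mean inhibition at 8 µM reaching about 37%, which flags the compound as non-specific, limit read from the data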;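 also: p53-null SaOS-2 cells with luciferase driven by a doxycycline-inducible promoter; compound on cells about two nights before reading with doxycycline added after day one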
A number is an active result; n = inactive; u = inconclusive; x = no result given. An excerpt weighted towards active compounds, which were near 4.1% of everything screened.

SMILES	Mdm2-MdmX inh	KLF5 inh	aSyn UTR inh	Gli-Sufu antag	Jurkat NFkB inh	697 NFkB inh	Mdm2-MdmX conf	Full FLuc ctr
COc1ccc(C2(c3ccc(OC)cc3)NC(=O)N(CC(=O)Nc3ccccc3C(F)(F)F)C2=O)cc1	n	n	n	n	n	n	x	x
O=C(c1ccco1)N1CCN(c2c([N+](=O)[O-])nn(-c3cccc(Cl)c3)[n+]2[O-])CC1	n	n	n	n	n	n	x	x
O=C(COc1cccc2ccccc12)N/N=C/c1ccccc1OCc1ccc(C(=O)O)cc1	n	n	n	n	n	n	x	x
O=C(COC(=O)c1ccc(O)cc1)Nc1ccccc1[N+](=O)[O-]	n	n	n	n	n	n	x	x
Nc1cccc(C(=O)Nc2cccc3ncccc23)c1	n	n	n	n	n	n	x	x
CC(=O)NC12CC3CC(C1)CC(C(=O)NCc1ccc(C)cc1)(C3)C2	n	n	n	n	n	n	x	x
CC(=O)c1ccc(Nc2cc(C)nc3ccc(C)cc23)cc1	50.8	n	n	n	n	n	n	89.8
Cc1ccc(C)c(Cn2c(C)nc3c(sc(=S)n3-c3ccccc3)c2=O)c1	60.4	n	n	n	n	n	n	x
Cc1cccc(OCc2n(CC(=O)OC3CC(C)CCC3C(C)C)c3ccccc3[n+]2C)c1 (centres undefined)	94	n	u	n	n	n	96	56
O=C(COc1ccc(S(=O)(=O)N2CCOCC2)cc1)Nc1ccc(Cl)c(C(F)(F)F)c1	61	n	n	n	n	n	43	65
O=C1/C(=C/c2ccccc2Cl)SC(=S)N1CCCC(=O)N(CCO)c1ccccc1	98	n	n	n	n	n	n	x
O=C(Nc1ccc2c(c1)CCC2)c1cc(=O)[nH]c2ccccc12	n	n	n	n	n	n	x	x
COc1ccc2cc3c(N)nn(C(=O)c4cccc(F)c4)c3nc2c1	71	n	n	n	n	n	81	43
Cc1cc(OCC(=O)Nc2ccc(CN3CCOCC3)cc2)c2c(C)cc(=O)oc2c1	n	n	n	n	n	n	x	x
CC(=O)N(c1ccc(C)cc1)c1nc(C)cc(C)c1C#N	n	n	n	n	n	n	x	x
COc1cccc(C2C(C(=O)c3cccs3)=C(O)C(=O)N2CCN2CCOCC2)c1OC (centres undefined)	n	n	n	n	n	n	x	x
CCCc1nc2nc(C)c(NS(=O)(=O)c3ccc(Cl)cc3)c(=O)n2[nH]1	n	n	n	n	n	n	x	x
Cc1cc(C(=O)CN2C(=O)C(=O)N(CCC3=CCCCC3)C2=O)c(C)n1C	n	x	x	n	n	n	x	x
CCCC(=O)NCCc1nc2cc([N+](=O)[O-])ccc2n1C	n	n	n	n	n	n	x	x
Nc1ccc2c(c1)OC1(CCCC1)O2	70	n	n	n	n	n	80	37
COC(=O)CSC1=C(C#N)C(c2ccc(C)o2)CC(=O)N1 (centres undefined)	58	n	n	n	n	n	47	73
O=C(Nc1nc2ccccc2n1Cc1ccc(Cl)cc1)c1ccco1	n	n	n	n	n	n	x	x
COc1cc(C2c3c(n[nH]c3C)C(=O)N2c2ccc(Br)cc2)ccc1O (centres undefined)	56	n	n	n	n	n	n	x
CSc1ccccc1OCc1cc(C(=O)N2CCN3CCCC3C2)no1 (centres undefined)	n	n	n	n	n	n	x	x
COc1cccc(C(=O)Nc2ncc3c(n2)CC(c2ccc(OC)cc2OC)CC3=O)c1 (centres undefined)	59	n	n	n	n	n	51	57
SMILES	Mdm2-MdmX inh	KLF5 inh	aSyn UTR inh	Gli-Sufu antag	Jurkat NFkB inh	697 NFkB inh	Mdm2-MdmX conf	Full FLuc ctr
CC(C)(C)NC(=O)C(c1ccc(-c2ccccc2)cc1)N(C[C@H]1CC[C@@H]([C@@H]2CC[C@H](CO)O2)O1)C(=O)c1ccc(C(C)(C)C)cc1 (some centres undefined)	67.6	x	x	n	x	n	n	x
CN(C)C(=O)CCc1ccc2c3c([nH]c2c1)[C@]1(CCC2CCCC2)[C@@H](C(=O)N2CCOCC2)C[C@H](CC(=O)NCc2cccc(C(F)(F)F)c2)C(=O)N1CC3	61.1	x	x	n	x	n	53.1	58.9
COc1ccc2oc(=Nc3ccccc3)c(-c3nc4ccccc4[nH]3)cc2c1	88	n	n	n	n	n	n	x
CCS(=O)(=O)c1nc2ccccc2n1Cc1ccccn1	n	n	n	n	n	n	x	x
OC(CNCc1ccc(-c2ccccc2)cc1)c1ccccc1 (centres undefined)	53	n	n	n	n	n	58	n
COc1ccc2[nH]c3c(c2c1)CCNC3=O	71	x	n	n	n	n	48	n
N=c1n(Cc2ccc(Cl)cc2)c2ccccc2n1CC(O)COc1ccccc1 (centres undefined)	88	n	n	n	n	n	n	88
CCOc1ccc(-n2nnnc2-c2nc3ccccc3s2)cc1	74.4	n	n	n	n	n	48.7	88.5
CC1(C)CC(NC(=S)NCc2ccc3c(c2)OCO3)CC(C)(C)N1	n	n	n	x	n	n	x	x
CC(C)(C)OC(=O)C[C@H]1C/C=C\C[C@@H](CC(=O)N(CCO)Cc2ccccc2)C(=O)N[C@H](Cc2c[nH]c3ccccc23)COC1=O	n	x	x	n	n	n	x	x
CCOC(=O)c1ccc(N2C(=O)C(C)=C(C)C2=O)cc1	62	n	n	n	n	n	n	x
CN(CC(=O)Nc1ccccc1Cl)C(=O)COC(=O)c1nc(Cl)c(Cl)c(Cl)c1Cl	77.7	n	n	n	n	n	40.9	n
O=C(CCS(=O)(=O)c1ccccc1)Nc1nc2c(s1)COc1ccccc1-2	63	n	n	n	n	n	n	x
O=C(NC1CCCC1)c1cc2nc(-c3ccccc3)cc(-c3ccccc3)n2n1	54.9	n	n	n	n	n	n	x
O=C(Nc1ccc2c(c1)OCCO2)C(=O)NC1CC1	n	n	n	n	n	n	x	x
CCOc1ccccc1C(=O)N/N=C/c1coc2ccc(Cl)cc2c1=O	82.1	n	x	n	n	n	85.2	n
O=[N+]([O-])c1cc(-c2ccccc2)cc([N+](=O)[O-])c1O	x	x	x	n	x	x	x	x
Cc1ccc(O)c(C(=O)c2cc(C#N)c(=O)n(-c3nccs3)c2)c1	55	n	n	n	n	n	n	x
NC(=S)Nc1cccc2cccnc12	n	n	n	n	n	n	x	x
CC(NC(=O)/C(C#N)=C/c1ccc(Cl)c([N+](=O)[O-])c1)c1ccccc1 (centres undefined)	100	n	n	n	n	n	67	n
Nc1nc(N)nc(-c2cc(O)ccc2O)n1	88	x	x	n	n	n	95	55
COc1ccc(-n2ncc3c2CC(C)(C)CC3NC(=O)c2cn[nH]c2)cc1 (centres undefined)	n	n	n	n	n	n	x	x
COc1ccccc1CNCC(O)(c1ccc(Cl)cc1)c1ccc(Cl)cc1	54	n	n	n	n	n	n	x
